{"source": "paper PMC10214531", "biological_target": "Guanine nucleotide-binding protein G(I)/G(S)/G(T) subunit beta-1 (UniProt P62873)", "assay": "cross-link between two proteins; cross-linking mass spectrometry", "data": [{"substance": "Guanine nucleotide-binding protein G(I)/G(S)/G(O) subunit gamma-2, P59768", "values": [{"measurement": "listed as a hit", "result": "yes"}]}]}
